BCLXL inh = Bcl-xL (human) inhibition | GST-Bcl-xL / FITC-Bim BH3 peptide fluorescence polarization | inhibition, % at 10.9 µM | 320,000 compounds, 0.7% hits | AID 2129;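 active = inhibition above the mean of all tested compounds plus 3 SD, cutoff set per campaign, cut at about 30% in these data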;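 also: 0% = DMSO wells and 100% = unlabeled Bim-BH3 peptide competitor; inhibitors lower millipolarization by displacing the labeled peptide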
CR mimetic SO = yeast age-related superoxide inhibition as caloric restriction mimetic; S. cerevisiae aged cells, superoxide DHE fluorescence; active compounds read low; superoxide response (% of plate mean), % at 10 µM; 330,000 compounds, 0.18% hits; AID 2690;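 active = superoxide response under a set limit, about three screen SD below normal, cut at about 65% in these data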;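 also: yeast aged for seven days with compound at 30 °C before DHE staining; 100% = average MFI of all compound-treated wells on the plate with controls excluded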
GLD-1 TGE inh = GLD-1-TGE RNA interaction inhibition (C. elegans); Q17339; purified GLD-1 + fluorescein TGE RNA, fluorescence polarization; inhibition, % at 5.96 µM; 320,000 compounds, 0.44% hits; AID 2280;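 active = percent inhibition above a per-plate cutoff, the plate mean of test compounds plus 3 SD, cut at about 30% in these data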;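 also: 0% = DMSO wells with GLD-1 and probe and 100% = wells lacking GLD-1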
Target sequence (Q17339 whole entry, looked up): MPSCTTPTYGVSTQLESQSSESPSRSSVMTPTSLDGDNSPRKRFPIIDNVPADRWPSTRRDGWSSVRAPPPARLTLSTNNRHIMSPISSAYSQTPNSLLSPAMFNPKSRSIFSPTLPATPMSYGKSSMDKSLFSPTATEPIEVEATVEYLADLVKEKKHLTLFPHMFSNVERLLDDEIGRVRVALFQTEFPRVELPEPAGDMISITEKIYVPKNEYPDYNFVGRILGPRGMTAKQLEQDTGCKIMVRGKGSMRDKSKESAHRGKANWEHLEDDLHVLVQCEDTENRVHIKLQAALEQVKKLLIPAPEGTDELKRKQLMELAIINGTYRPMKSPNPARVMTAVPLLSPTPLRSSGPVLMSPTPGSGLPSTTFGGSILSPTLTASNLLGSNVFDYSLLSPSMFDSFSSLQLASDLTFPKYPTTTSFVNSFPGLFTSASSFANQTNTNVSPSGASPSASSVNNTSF
MCL1 BIM primary = disrupts human MCL1 binding to BIM-BH3 peptide; Q07820; GST-MCL1 / FITC-Bim-BH3 fluorescence polarization; inhibition, % at 10.9 µM; 320,000 compounds, 0.68% hits;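 active = inhibition above the mean inhibition of all tested compounds plus 3 SD, set per campaign, cut at about 40% in these data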;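 also: 0% = DMSO wells and 100% = unlabeled Bim-BH3 peptide control; higher means more loss of mP so more displacement of Bim peptide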
MEX-5 binding = C. elegans MEX-5 TCR-2 RNA binding activity; activity score (negative = inhibition of binding), % at 10 µM; 300,000 compounds, 0.38% hits; AID 1832; MEX-5/FITC-TCR2 RNA binding, fluorescence polarization; active compounds read low; Q9XUB2;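 active = inhibition past about -25% in most replicates, and total fluorescence under double the plate's negative control median, limit read from the data; inconclusive = replicates evenly split on the limit, or fluorescence at least double controls; inactive = too little inhibition in most replicates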;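 also: 0% = DMSO and -100% = 5 µM competing unlabeled TCR2 RNA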
LANA-H2A inh = blocks KSHV LANA binding to histone H2A/H2B; Q9QR71; cell-free LANA-H2A/H2B peptide, fluorescence polarization; inhibition, % (no concentration beside the values); 320,000 compounds, 0.6% hits; in the data active = inhibition mostly above about 10%, no sharp cut-off; inactive = mostly below about 6.7%
Starred values were filed as active, the others as inactive; ? = inconclusive; / = no result shown; + = active, no number; ! = not active in a repeat. Most compounds without a hit are left out; they make up all but 1.9% or so of the library.

SMILES	BCLXL inh	CR mimetic SO	GLD-1 TGE inh	MCL1 BIM primary	MEX-5 binding	LANA-H2A inh
NCc1ccccc1	6	91	-1	12	/	1
COc1ccc(OC)c(S(=O)(=O)Nc2ccc(O)c(Sc3ncn[nH]3)c2)c1	9	92	4	16	-34*	0
Cc1ccc(CNC(=O)c2ccc(C)c(S(=O)(=O)N3CCCCC3)c2)cc1	1	121	-5	6	/	2
COc1ccc(-c2csc3ncnc(N4CCN(c5ccccc5[N+](=O)[O-])CC4)c23)cc1	2	87	4	6	0	1
CCOc1cc(/C=C/c2cccc[n+]2C)ccc1OCC(=O)Nc1ccc(C)cc1	-10	104	7	-19	-43*	-2
O=C(CN1CCC(NC(=O)C2CCCCC2)CC1)NCc1ccco1	7	93	2	4	4	-3
COC(=O)c1ccc(COc2ccc(/C=C(\C#N)c3nc4ccccc4[nH]3)cc2OC)o1	3	81	1	4	-30*	-1
N#Cc1cc([N+](=O)[O-])ccc1NC(=O)COC(=O)C1CCC(=O)N1 (stereo unspecified)	/	103	-4	/	/	3
CCc1ccc(NC(=O)C2CCCN2S(=O)(=O)c2ccc3c(c2)C(C)(C)C(=O)N3C)cc1 (stereo unspecified)	-3	109	12	-3	0	0
COc1ccccc1C(CNC(=O)c1ccc(S(=O)(=O)N2CCCCC2)cc1)N(C)C (stereo unspecified)	-1	107	4	3	/	+
CC(=O)NC12CC3CC(C1)CC(C(=O)OCC(=O)Nc1ncc(Cl)c(C)c1Cl)(C3)C2	37*	110	14	36	-4	1
COc1cccc(C(=O)NCC(=O)NNc2ncnc(N)c2[N+](=O)[O-])c1	-2	108	6	-3	-32*	2
COc1ccc(-n2c(=O)/c(=C\c3cccs3)s/c2=C(/C#N)C(=O)N2CCN(C)CC2)cc1	0	91	-3	2	/	3
O=[N+]([O-])c1ccc(/C=C/c2ccncc2)cc1	1	62*	-7	-4	-1	2
NC(=S)N/N=C/c1cn(CCC(=O)O)nc1-c1cccc(Br)c1	1	110	10	6	-1	1
CSc1ncccc1C(=O)OC(C)C(=O)Nc1cccc(S(=O)(=O)N2CCOCC2)c1 (stereo unspecified)	/	89	-1	/	/	-1
CN(C(=O)CSc1nc2ccccc2c(=O)n1C)C1CCS(=O)(=O)C1 (stereo unspecified)	/	80	-1	/	/	20*
CCCCOc1ccccc1C(=O)NNC(=S)NC(=O)c1ccccc1[N+](=O)[O-]	11	89	7	22	-1	2
O=C(CCCN1C(=O)/C(=C\c2cccc(Br)c2)SC1=S)Nc1cccnc1	6	102	2	13	-1	19*
COc1ccc(S(=O)(=O)Nc2cccc3c2O[C@H](CN(C)C(=O)Nc2ccc4c(c2)OCO4)[C@@H](C)CN([C@H](C)CO)C3=O)cc1	/	108	6	/	/	2
CC(=O)c1cccc(NC(=O)C2=CN3CCS(=O)(=O)N=C3C=C2)c1	-7	82	5	-11	/	5
CCOc1ccccc1NC(=O)Cn1c(=O)n(CCC(=O)NC2CCCC2)c(=O)c2ccccc21	0	103	-2	-9	3	31*
O=C(Nc1nccs1)c1ccc(-c2ccc([N+](=O)[O-])cc2)o1	-8	93	1	-22	-43*	-4
O=C(CN1CCN(Cc2ccccc2Cl)CC1)N/N=C/C=C/c1ccco1	13	100	6	8	-1	-3
CCN(CCn1cccn1)Cc1nc(-c2ccc(OC)cc2)no1	3	92	-1	1	0	+
SMILES	BCLXL inh	CR mimetic SO	GLD-1 TGE inh	MCL1 BIM primary	MEX-5 binding	LANA-H2A inh
CCOC(=O)c1c(-c2ccccc2)csc1NC(=O)/C(C#N)=C/c1ccc(OC)c(OC)c1	-7	94	-9	-11	-43*	2
COc1ccc(NC(=O)C2CCCN(c3nn4c(=O)cc(C)nc4s3)C2)c(OC)c1 (stereo unspecified)	-4	97	2	0	1	11*
COc1cccc(NC(=O)COC(=O)C2CCCCC2)c1	/	87	6	/	/	-6
O=S(=O)(NC1CC2CCC1C2)c1ccc2c(c1)OCCO2 (stereo unspecified)	6	116	10	5	-1	20*
CC(NCC(=O)NCCc1ccc(S(N)(=O)=O)cc1)c1ccc(F)cc1 (stereo unspecified)	0	102	-3	2	0	-8
COc1ccc(C2=NN(c3ccc(C=O)cc3)C(c3ccccc3)C2)cc1 (stereo unspecified)	2	76	-12	-4	3	8
CC1=NN(c2ccc(C(=O)O)c(N)c2)C(=O)C1	21	111	-2	20	-39*	-3
CC1(NC(=O)N2CCCCC2)CCS(=O)(=O)C1 (stereo unspecified)	3	109	6	-5	0	19*
CC1(C)CNC(=O)CC(C)(C)N1	7	115	0	11	3	43*
Cc1cccc(C)c1NC(=S)N(Cc1ccccc1)Cc1cccnc1	0	99	-3	2	2	/
O=C(COC(=O)c1ccc(Cl)nc1)NC1CCCc2ccccc21 (stereo unspecified)	/	82	4	/	/	2
O=[N+]([O-])c1ccc(/C=N/n2c(CO)nc3ccccc32)s1	18	110	-9	28	-35*	10
O=C(CCN1CCOCC1)NNC(=O)c1ccc([N+](=O)[O-])cc1[N+](=O)[O-]	/	144	5	/	/	0
S=c1nc[nH]c2c1ncn2C1CCCC1	/	98	/	/	-2	-1
COc1ccc(OCCCC(=O)OCC(=O)Nc2sccc2C(N)=O)cc1	4	105	-5	2	2	/
CC(=O)Nc1ccc(NC(=O)Nc2ccc(C)cc2C)cc1	0	80	10	-5	-3	15*
COc1ccc(OC)c(/C=C2\N=C(c3ccccc3)OC2=O)c1	-23	106	-6	-47	1	42*
Clc1cc(Cl)c2nc(N3CCCCC3)sc2c1	-3	102	3	-2	-1	-8
CCOc1ccccc1OCCNC1CCCC1	4	93	3	1	1	145*
CCNC(=O)c1cc2c(=O)n3cccc(C)c3nc2n(Cc2ccc(C)cc2)c1=N	-9	118	-10	-7	-78*	11
O=C(O)c1cc(-c2ccc(/C=N/Nc3ccc([N+](=O)[O-])cn3)o2)ccc1Cl	/	/	/	/	-72*	/

From PubChem
